Drawing on PubChem BioAssay (EPA / NIEHS), this text covers outcome and AC50 for five molecules.

The source made the active and inactive calls. Rule for the calls: active = hit-call score of the fitted dose curve at least 0.9, where 1 is the maximum; inactive = score below 0.9.

Holding throughout (details): mRNA level, 48 h; actives raise or lower the signal
Read-out in experiment [1]: Peroxisomal acyl-coenzyme A oxidase 1 (ACOX1) gene, ACOX1 (gene 51)
Kind of experiment: LTEA_HepaRG_ACOX1: Life Technologies and Expression Analysis (LTEA) Assay for Peroxisomal acyl-coenzyme A oxidase 1 (ACOX1) gene using HepaRG (AID 2283467). The method in brief:
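Measured by qRT-PCR against three housekeeping genes: ACOX1 transcript change in human HepaRG cells after 48 h dosing. Concentrations ran up to 100 uM in half-log steps. Curves were fitted bidirectionally relative to 0.5% DMSO.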

Read-out in experiment [2]: Alkaline Phosphatase, Placental (ALPP) gene, ALPP (gene 250)
Put plainly: LTEA_HepaRG_ALPP: Life Technologies and Expression Analysis (LTEA) Assay for Alkaline Phosphatase, Placental (ALPP) gene using HepaRG (AID 2283468).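 For AC50: differentiated human HepaRG liver cells in serum-free induction medium.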 The essentials:
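ALPP transcript level, measured by qRT-PCR and normalized to three housekeeping genes (ACTB, GAPDH, POLR2A), after 48 h dosing of differentiated HepaRG in serum-free induction medium. Top concentration 100 uM with half-log dilutions (8 points, 0.5% DMSO, duplicates); bidirectional fitting relative to DMSO.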

Read-out in experiment [3]: Bcl-2 (BAD) gene, BAD (gene 572)
Kind of experiment: LTEA_HepaRG_BAD: Life Technologies and Expression Analysis (LTEA) Assay for Bcl-2 (BAD) gene using HepaRG (AID 2283469). The method in brief:
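BAD transcript change, measured by qRT-PCR against three housekeeping genes and fitted in both directions relative to 0.5% DMSO, after 48 h chemical treatment of human HepaRG liver cells at concentrations up to 100 uM.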

Read-out in experiment [4]: adenosine kinase (ADK) gene, ADK (gene 132)
Put plainly: LTEA_HepaRG_ADK: Life Technologies and Expression Analysis (LTEA) Assay for adenosine kinase (ADK) gene using HepaRG (AID 2283471). The essentials: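 Following 48 h exposure of HepaRG cells in 0.5% DMSO (top concentration 100 uM, duplicate wells), ADK mRNA induction or suppression was measured by qRT-PCR, normalised to ACTB/GAPDH/POLR2A, and fitted bidirectionally relative to vehicle.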

Read-out in experiment [5]: Alpha-fetoprotein (AFP) gene, AFP (gene 174)
Put plainly: LTEA_HepaRG_AFP: Life Technologies and Expression Analysis (LTEA) Assay for Alpha-fetoprotein (AFP) gene using HepaRG (AID 2283472). The essentials: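 After a 48 h plating period, cells are moved to serum-free induction medium and dosed in duplicate (100 uM maximum, half-log dilutions, 0.5% DMSO) for another 48 h. Total RNA goes to TaqMan qRT-PCR; AFP signal is housekeeping-normalized.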

Read-out in a further experiment: BCL2L11 (gene 10018)
Put plainly: LTEA_HepaRG_BCL2L11: Life Technologies and Expression Analysis (LTEA) Assay for Bcl-2 (BCL2L11) gene using HepaRG (AID 2283473). The essentials: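 BCL2L11 transcript levels are measured by Fluidigm qRT-PCR, normalized to three housekeeping genes. HepaRG cultures were plated 48 h, then treated 48 h with test chemical (top 100 uM, half-log, 0.5% DMSO vehicle); curves were fitted bidirectionally against DMSO.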

Read-out in experiment [6]: Apolipoprotein A-V (APOA5) gene, APOA5 (gene 116519)
Put plainly: LTEA_HepaRG_APOA5: Life Technologies and Expression Analysis (LTEA) Assay for Apolipoprotein A-V (APOA5) gene using HepaRG (AID 2283474). The method in brief: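 APOA5 transcript levels were quantified by qRT-PCR, normalized to three housekeeping genes, after 48 h chemical treatment of HepaRG cells (8 points, 100 uM maximum, half-log steps, 0.5% DMSO). Curves fitted in both directions against vehicle.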

Read-out in experiment [7]: Apoptosis regulator Bcl-2 (Homo sapiens) (UniProt P10415)
Kind of experiment: LTEA_HepaRG_BCL2: Life Technologies and Expression Analysis (LTEA) Assay for Bcl-2 gene using HepaRG (AID 2283475).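 Note: BCL2 transcript by TaqMan qRT-PCR normalised to ACTB GAPDH and POLR2A.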 The essentials:
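Expression change of BCL2 mRNA in HepaRG after 48 h dosing, quantified by TaqMan qRT-PCR against three endogenous controls. Concentration-response used eight points up to 100 uM, vehicle 0.5% DMSO.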

Read-out in experiment [8]: Bcl-2 (BID) gene, BID (gene 637)
Kind of experiment: LTEA_HepaRG_BID: Life Technologies and Expression Analysis (LTEA) Assay for Bcl-2 (BID) gene using HepaRG (AID 2283476). The method in brief: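 Gain or loss of BID expression is fitted relative to 0.5% DMSO vehicle. Human HepaRG liver cells received a 48 h chemical exposure over an eight-point concentration range.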

Read-out in the next experiment: Caspase-3 (Homo sapiens) (UniProt P42574)
Put plainly: LTEA_HepaRG_CASP3: Life Technologies and Expression Analysis (LTEA) Assay for cysteine-aspartic acid protease (CASP3) using HepaRG (AID 2283477). The essentials:
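Expression of CASP3 was quantified by TaqMan qRT-PCR against three housekeeping genes (ACTB, GAPDH, POLR2A), bidirectionally versus 0.5% DMSO. HepaRG cultures received compounds in duplicate, top 100 uM with half-log steps, for 48 h in serum-free induction medium.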

Read-out in experiment [9]: Cytochrome P450 (CYP24A1), CYP24A1 (gene 1591)
Kind of experiment: LTEA_HepaRG_CYP24A1: Life Technologies and Expression Analysis (LTEA) Assay for Cytochrome P450 (CYP24A1) using HepaRG (AID 2283478). The method in brief:
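mRNA of CYP24A1 quantified by TaqMan qRT-PCR (ACTB/GAPDH/POLR2A normalization) after 48 h chemical exposure of HepaRG cells, top concentration 100 uM, half-log steps, 0.5% DMSO vehicle, duplicates. Curves fitted bidirectionally against DMSO baseline.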

Read-out in experiment [10]: cysteine-aspartic acid protease (CASP8), CASP8 (gene 841)
Put plainly: LTEA_HepaRG_CASP8: Life Technologies and Expression Analysis (LTEA) Assay for cysteine-aspartic acid protease (CASP8) using HepaRG (AID 2283480). The essentials:
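HepaRG, 48 h exposure, duplicate wells; 8 conc, half-log from 100 uM, 0.5% DMSO. Serum-free induction medium. CASP8 mRNA by TaqMan qRT-PCR, norm. ACTB/GAPDH/POLR2A; gain/loss fitted vs DMSO.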

Read-out in experiment [11]: Cytochrome P450 2C19 (Homo sapiens) (UniProt P33261)
Put plainly: LTEA_HepaRG_CYP2C19: Life Technologies and Expression Analysis (LTEA) Assay for CYP2C19 using HepaRG (AID 2283482). The essentials: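 CYP2C19 transcript levels by qRT-PCR, normalized to three housekeeping genes, in HepaRG cells after 48 h chemical exposure. Eight-point half-log series topping at 100 uM, 0.5% DMSO vehicle. Increases and decreases both fitted against DMSO.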

Read-out in another experiment: CYP2C8 (gene 1558)
Kind of experiment: LTEA_HepaRG_CYP2C8: Life Technologies and Expression Analysis (LTEA) Assay for CYP2C8 using HepaRG (AID 2283483). The method in brief: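 CYP2C8 mRNA induction or loss, by qRT-PCR normalized to ACTB/GAPDH/POLR2A, is read in HepaRG cells after 48 h treatment. Concentrations run from 100 uM down in half-log dilutions, with 0.5% DMSO as vehicle and baseline.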

Read-out in a further experiment: CYP2C9 (gene 1559)
Kind of experiment: LTEA_HepaRG_CYP2C9: Life Technologies and Expression Analysis (LTEA) Assay for CYP2C9 using HepaRG (AID 2283484). The method in brief: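 Cells plated 48 h, switched to serum-free induction medium, then treated in duplicate for 48 h at eight concentrations (max 100 uM, 0.5% DMSO). RNA then analysed by qRT-PCR for CYP2C9; curves fitted in both directions relative to DMSO.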

Read-out in another experiment: CYP2E1 (gene 1571)
Put plainly: LTEA_HepaRG_CYP2E1: Life Technologies and Expression Analysis (LTEA) Assay for CYP2E1 using HepaRG (AID 2283485). The essentials:
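Differentiated HepaRG cells were treated in duplicate for 48 h with chemicals in 0.5% DMSO, from 100 uM downward in half-log dilutions. RNA was then analysed by qRT-PCR for CYP2E1 induction or loss.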

Read-out in a further experiment: CYP4A11 (gene 1579)
Kind of experiment: LTEA_HepaRG_CYP4A11: Life Technologies and Expression Analysis (LTEA) Assay for CYP4A11 using HepaRG (AID 2283486). The essentials: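 Readout is CYP4A11 transcript level by qRT-PCR, normalized to three housekeeping genes and fitted bidirectionally against 0.5% DMSO. Human HepaRG cells were treated 48 h, in duplicate, with an 8-point half-log series topping at 100 uM.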

Read-out in experiment [12]: Cytochrome P450 (CYP1A2), CYP1A2 (gene 1544)
Put plainly: LTEA_HepaRG_CYP1A2: Life Technologies and Expression Analysis (LTEA) Assay for Cytochrome P450 (CYP1A2) using HepaRG (AID 2283479). The method in brief:
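CYP1A2 transcript measured by TaqMan qRT-PCR against three housekeeping genes after 48-hour chemical exposure of HepaRG cells. Eight-point half-log series topping at 100 uM in 0.5% DMSO, duplicates; gain or loss fitted relative to vehicle.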

Read-out in experiment [13]: Bcl-2 (BAX) gene, BAX (gene 581)
Put plainly: LTEA_HepaRG_BAX: Life Technologies and Expression Analysis (LTEA) Assay for Bcl-2 (BAX) gene using HepaRG (AID 2283470). The method in brief: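 Concentration-response endpoint fitted in both directions relative to 0.5% DMSO vehicle. Human HepaRG cultures receive test chemicals for 48 h at up to 100 uM; BAX mRNA is quantified by qRT-PCR against housekeeping genes.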

Read-out in experiment [14]: Cytochrome P450 (CYP2B6), CYP2B6 (gene 1555)
Put plainly: LTEA_HepaRG_CYP2B6: Life Technologies and Expression Analysis (LTEA) Assay for Cytochrome P450 (CYP2B6) using HepaRG (AID 2283481). The method in brief: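 CYP2B6 transcript level quantified by qRT-PCR against three housekeeping genes, fitted bidirectionally relative to DMSO. HepaRG cultures received chemicals for 48 h, 8-point half-log series from 100 uM in 0.5% DMSO, duplicate wells, serum-free induction medium.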

Cytochrome P450 2C19 (Homo sapiens), sequence (P33261 whole entry, looked up): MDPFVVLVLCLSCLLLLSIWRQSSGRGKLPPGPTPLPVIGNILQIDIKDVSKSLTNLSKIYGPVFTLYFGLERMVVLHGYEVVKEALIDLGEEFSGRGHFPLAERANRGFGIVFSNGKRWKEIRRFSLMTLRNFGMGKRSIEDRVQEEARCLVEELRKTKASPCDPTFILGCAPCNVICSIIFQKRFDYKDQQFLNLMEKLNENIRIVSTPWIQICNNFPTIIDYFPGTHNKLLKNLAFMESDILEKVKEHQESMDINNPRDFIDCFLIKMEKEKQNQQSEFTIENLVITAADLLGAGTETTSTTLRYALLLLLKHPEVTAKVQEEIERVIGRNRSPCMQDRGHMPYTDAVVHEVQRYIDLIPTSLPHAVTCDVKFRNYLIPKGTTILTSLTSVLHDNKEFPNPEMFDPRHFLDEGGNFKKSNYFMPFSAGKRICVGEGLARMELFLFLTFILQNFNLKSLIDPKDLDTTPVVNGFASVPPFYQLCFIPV
Apoptosis regulator Bcl-2 (Homo sapiens), sequence (P10415 whole entry, looked up): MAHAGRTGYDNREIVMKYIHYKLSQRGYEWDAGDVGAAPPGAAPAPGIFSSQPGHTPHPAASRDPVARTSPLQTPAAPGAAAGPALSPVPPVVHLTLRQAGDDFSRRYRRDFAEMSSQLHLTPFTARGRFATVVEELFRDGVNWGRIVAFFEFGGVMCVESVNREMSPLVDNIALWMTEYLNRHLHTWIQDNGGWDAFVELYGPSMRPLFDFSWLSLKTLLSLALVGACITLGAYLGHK
Caspase-3 (Homo sapiens), sequence (P42574 whole entry, looked up): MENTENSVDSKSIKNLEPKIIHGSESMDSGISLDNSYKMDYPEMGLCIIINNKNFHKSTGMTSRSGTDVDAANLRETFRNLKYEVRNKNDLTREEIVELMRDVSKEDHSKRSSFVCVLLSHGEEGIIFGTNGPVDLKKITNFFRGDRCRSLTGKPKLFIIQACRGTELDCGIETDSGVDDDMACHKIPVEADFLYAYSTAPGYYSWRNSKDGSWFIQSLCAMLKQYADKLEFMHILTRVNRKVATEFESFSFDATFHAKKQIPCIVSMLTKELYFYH

For `CC(=O)O`, the result (in experiment [1]; in experiment [2]; in [3]; in [4]; in experiment [5]; in the experiment with BCL2L11 (gene 10018)) was inactive. Further, the outcome (in experiment [6]; in experiment [7]; in experiment [8]; in the experiment with Caspase-3 (Homo sapiens); in experiment [9]; in experiment [10]) was inactive. In addition, the molecule was classed as inactive (in [11]; in the experiment with CYP2C8 (gene 1558); with CYP2C9 (gene 1559); with CYP2E1 (gene 1571); with CYP4A11 (gene 1579)).
As usually defined, the AC50 is the concentration at which the activity in the assay is half-maximal. With `O=C1NC(=O)C(c2ccccc2)(c2ccccc2)N1`, the outcome (in experiment [1]; in experiment [2]; in experiment [3]; in experiment [4]; in experiment [5]; in the experiment with BCL2L11 (gene 10018)) was inactive. In addition, the call (in [6]; in experiment [7]; in experiment [8]; in the experiment with Caspase-3 (Homo sapiens); in [9]; in [10]) was inactive. Moreover, the result with CYP2C9 (gene 1559) was inactive. Besides, the concentration at half-maximal activity (AC50) in experiment [12] is 50 µM (active); in experiment [11] it was 14.1 µM (active); with CYP2C8 (gene 1558), 13.1 µM (active); in the experiment with CYP2E1 (gene 1571), 29.7 µM (active); with CYP4A11 (gene 1579) it was 12.1 µM (active).
In the case of `CN(C)CCCN1c2ccccc2Sc2ccc(Cl)cc21`, the AC50 in experiment [2] is 11.8 µM (active); in [4], 90.5 µM (active); in [5], 26.6 µM (active); with BCL2L11 (gene 10018), 72.8 µM (active); in experiment [6] it was 85.8 µM (active); in experiment [12], 19.4 µM (active). The AC50 in [10] is 94.5 µM (active); in experiment [14], 2.21 µM (active); with CYP2E1 (gene 1571), 13.3 µM (active); with CYP4A11 (gene 1579), 84.7 µM (active). The outcome (in [3]; in experiment [13]; in experiment [7]; in experiment [8]; with Caspase-3 (Homo sapiens); in experiment [9]) was inactive. The result with CYP2C8 (gene 1558) and with CYP2C9 (gene 1559) was inactive.
As for `CC(C)COC(=O)CCCCC(=O)OCC(C)C`, the molecule was classed as inactive (in experiment [1]; in experiment [2]; in experiment [3]; in experiment [4]; in experiment [5]; with BCL2L11 (gene 10018)). Besides, the molecule was classed as inactive (in [6]; in experiment [7]; in experiment [8]; in the experiment with Caspase-3 (Homo sapiens); in [9]; in experiment [10]). Besides, the molecule was classed as inactive (in experiment [14]; in [11]; with CYP2C8 (gene 1558); with CYP2C9 (gene 1559); in the experiment with CYP2E1 (gene 1571); with CYP4A11 (gene 1579)).
`N[C@@H](Cc1c[nH]c2ccccc12)C(=O)O`: the result (in experiment [1]; in experiment [2]; in [3]; in [4]; in experiment [5]; in the experiment with BCL2L11 (gene 10018)) was inactive. Further, the molecule was called inactive (in experiment [6]; in experiment [7]; in experiment [8]; with Caspase-3 (Homo sapiens); in experiment [9]; in [10]). The result (in experiment [11]; with CYP2C8 (gene 1558); in the experiment with CYP2C9 (gene 1559); with CYP2E1 (gene 1571); in the experiment with CYP4A11 (gene 1579)) was inactive.
